The campaign covered roughly 1,100 compounds. About 860 (78%) were called active. Roughly 19% stayed inconclusive and do not appear here. Calls follow the shape of the dose curve; as a rule, active = well fitted activation curve with a large enough effect; inconclusive = small, poorly fitted or top-dose-only effect; inactive = flat fitted curve, though single readings scatter. So high a share suggests a set chosen from earlier hits. This is one part of the list.
Experiment: qHTS of Nrf2 Activators: Hit Validation in Primary Assay; also: nearly all actives have a fitted effect of over 70% in size
Conditions: Nrf2/ARE reporter cell assay; Potency: activation; series mostly up to 46.1 µM
Outline: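 Luminescence from Steady-Glo lysis reagent, read after 30 min, reported ARE-luciferase activity in AREc32_fluc stable cells. Compounds were tested at several concentrations, incubated 24 h at 37 °C with 5% CO2 following overnight seeding.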
With CSc1c(C#N)c(N)nc2sc(C(=O)c3ccccc3)c(N)c12 the Potency was 4.61 µM (active).
For Cc1ccc(S(=O)(=O)c2nc(S(C)(=O)=O)sc2N2CCC(O)CC2)cc1, the Potency was 9.2 µM (active).
With O=C(Nc1ccccc1C(=O)NCCc1ccccc1)c1ccco1 the Potency was 2.06 µM (active).
In the case of O=C(/C=C/c1ccco1)Nc1ccc(-c2nc3ccccc3[nH]2)cc1, the Potency is reported as 1.3 µM (active).
In the case of Cc1nnc2n1N=CC=C(c1ccccc1)S2, the Potency is reported as 3.66 µM (active).
With Cc1ccc(O)c(NC(=O)c2cccc(NC(=O)c3ccco3)c2)c1 the Potency was 2.59 µM (active).
With c1coc(-c2ccnc(-n3cccc3)n2)c1 the Potency was 2.59 µM (active).
For Cc1c(CN(C)C)c2c(n1C)C(=O)c1ccc(Br)cc1-2, the Potency was 5.17 µM (active).
For Cc1csc2c(=O)sc(NC(=O)c3cccs3)nc12, the Potency was 4.11 µM (active).
In the case of CCn1ncc(Br)c1C(=O)Nc1cc([N+](=O)[O-])ccc1C, the Potency is reported as 2.91 µM (active).
With COc1cc2c(cc1NC(=O)c1ccco1)CCCC2 the Potency was 3.26 µM (active).
For Oc1ccc(Br)cc1-c1cc(-c2ccco2)[nH]n1, the Potency was 3.66 µM (active).
For N#Cc1c(NC(=O)c2ccc([N+](=O)[O-])o2)sc2c1CCC2, the Potency was 3.66 µM (active).
For Cc1ccc(-c2nc3cccnc3s2)cc1NC(=O)c1ccco1, the Potency was 8.2 µM (active).
In the case of CCCC(=O)Nc1sc(C)c(C)c1C#N, the Potency is reported as 14.6 µM (active).
For O=[N+]([O-])c1cnccc1-n1nnc2ccccc21, the Potency was 18.4 µM (active).
In the case of COC(=O)c1sccc1NC(=O)c1cc(C)on1, the Potency is reported as 16.4 µM (active).
For O=C(Nc1ncnc2sc3c(c12)CCCCC3)c1ccco1, the Potency was 0.58 µM (active).
For COC(=O)C1=C(C)NC(=O)/C1=C\c1ccco1, the Potency was 3.66 µM (active).
For FC(F)(F)c1cc(-c2cccs2)nc(-n2cc(Br)cn2)n1, the Potency was 1.3 µM (active).
In the case of O=C(N/N=C/C=C/c1ccco1)c1cnccn1, the Potency is reported as 9.2 µM (active).
With Cc1nc(/N=C(\N)NC(=O)c2ccccc2)nc2ccccc12 the Potency was 2.31 µM (active).
In the case of O=c1c2ccccc2oc2ccc(-c3ccc4cc[nH]c4c3)cc12, the Potency is reported as 3.66 µM (active).
In the case of COCCNc1ccc(-c2nc(-c3ccco3)no2)cc1[N+](=O)[O-], the Potency is reported as 1.46 µM (active).
With Clc1ccccc1C=NNc1ccccn1 the Potency was 2.31 µM (active).
For O=C(CN1C(=O)S/C(=C\c2ccccc2Cl)C1=O)NC1C=CS(=O)(=O)C1 (stereo unspecified), the Potency was 18.4 µM (active).
For Cc1ccc([N+](=O)[O-])cc1NC(=S)NC(=O)c1ccco1, the Potency was 4.11 µM (active).
In the case of Oc1ccccc1C=NN=Cc1c(O)ccc2ccccc12, the Potency is reported as 3.66 µM (active).
With Cc1ccc(NC(=O)c2cc(=O)c3ccccc3o2)cc1 the Potency was 20.6 µM (active).
In the case of N/C(=N\OC(=O)c1ccco1)c1cccc(Br)c1, the Potency is reported as 20.6 µM (active).
For C=C1C2=C(C(=O)N1OC)[C@@H](O)[C@@](C)(O)[C@@H](CCCCC)O2, the Potency was 23.1 µM (active).
With O=C(Nc1nnc(-c2ccccc2F)s1)Nc1ccccc1F the Potency was 1.84 µM (active).
In the case of O=C(CSc1nccc(-c2cccs2)n1)Nc1ccc(F)c(Cl)c1, the Potency is reported as 20.6 µM (active).
With N/C(=N\OC(=O)c1cccc2ccccc12)c1cccnc1 the Potency was “inactive”.
In the case of CC1CCN(CC2C(=O)O[C@@H]3C[C@@]4(C)CCC[C@H](C)C4=C[C@H]23)CC(C)(C)C1 (stereo partly specified), the Potency is reported as 5.8 µM (active).
For O=C(NCC1CCCO1)c1ccc([N+](=O)[O-])o1 (stereo unspecified), the Potency was 23.1 µM (active).
With CCN(CC)CCNC(=O)C(Cl)=C1C(Cl)=C(Cl)C(Cl)=C1Cl the Potency was 3.66 µM (active).
With COC(=O)c1sc(NC(=O)c2ccco2)nc1C the Potency was 10.3 µM (active).
For Fc1cccc(Cc2c(-c3ccco3)nc3c4ccccc4ccn23)c1, the Potency was 2.91 µM (active).
With Nc1nccc(-c2ccc(-n3cccc3)cc2)n1 the Potency was 13 µM (active).
For O=c1nc2c(O)cccn2c2c1c(=O)[nH]c1ccccc12, the Potency was 2.31 µM (active).
With c1ccc(-c2nc3c4ccccc4ccn3c2Cc2ccsc2)cc1 the Potency was 5.8 µM (active).
With O=C(/C=C/c1ccco1)Nc1cccc(S(=O)(=O)N2CCOCC2)c1 the Potency was 8.2 µM (active).
With Cc1csc(-c2ccc3cc(Cl)cc(Cl)c3n2)n1 the Potency was 2.59 µM (active).
In the case of O=C(N=Nc1c(O)[nH]c2ccccc12)c1ccco1, the Potency is reported as 2.31 µM (active).
For O=C(CCS(=O)(=O)c1ccccc1)Nc1nc(-c2ccccn2)cs1, the Potency was 18.4 µM (active).
For Clc1ccc(C=Cc2ccccn2)cc1, the Potency was 5.17 µM (active).
For c1ccc(N2CC3CCc4ccccc4C3=N2)cc1 (stereo unspecified), the Potency was 5.8 µM (active).
With Nc1nc(-c2ccccc2)cc(-c2ccccc2O)n1 the Potency was 4.11 µM (active).
With Cn1c(NCC2CCCCC2)nc2cc(-c3ccsc3)sc2c1=O the Potency was 2.31 µM (active).
For O=C(C=Cc1ccccc1Cl)c1ccccc1, the Potency was 18.4 µM (active).
For Cc1ccccc1NC(=O)/C(C#N)=C/c1ccsc1, the Potency was 4.11 µM (active).
In the case of Cn1c(NC(=O)/C=C/c2ccccc2)cc(=O)n(C)c1=O, the Potency is reported as 20.6 µM (active).
For O=C(CN1CC(=O)Oc2ccccc21)OCC(=O)c1ccc(F)cc1, the Potency was 18.4 µM (active).
For COc1ccc(Cl)cc1NC(=O)CCS(=O)(=O)c1cccc2nonc12, the Potency was 16.4 µM (active).
In the case of Cc1nn(-c2cccc(C(F)(F)F)c2)c(=O)c2ccccc12, the Potency is reported as 3.66 µM (active).
In the case of O=c1[nH]n(Cc2ccccc2)c(=O)c2ccccc12, the Potency is reported as 4.11 µM (active).
With O=[N+]([O-])c1cccc(-c2nnc(-c3ccccc3)o2)c1 the Potency was 7.31 µM (active).
With COc1cccc(C(=O)Nc2cc(C)c3c(=O)oc4ccccc4c3n2)c1 the Potency was 2.06 µM (active).
With Cc1cc(NC(=O)CC(C)(C)C)nc2c1c(=O)oc1ccccc12 the Potency was 3.66 µM (active).
In the case of O=C(Nc1ccc(F)cc1)c1cc2ccccc2o1, the Potency is reported as 3.66 µM (active).
In the case of NC(=O)N/N=C/c1ccccc1OC(=O)c1ccccc1Br, the Potency is reported as 3.26 µM (active).
For CCn1c(SCC(=O)N/N=C/C=C\c2ccco2)nc2ccccc21, the Potency was 1.84 µM (active).
In the case of O=C(/C=C/c1ccco1)NC(=S)Nc1nc(-c2ccc(Cl)cc2)cs1, the Potency is reported as “inactive”.
In the case of Cc1ccc([N+](=O)[O-])c(OCc2ncc(Cl)n2C)c1, the Potency is reported as 18.4 µM (active).
In the case of C(=N\Nc1nc2ccccc2[nH]1)/c1c[nH]c2ccccc12, the Potency is reported as 16.4 µM (active).
For COC(=O)[C@@]1(Sc2ccc(C)cc2)CC(=O)N(C(=O)/C=C/c2ccccc2)[C@@H]1c1ccccc1, the Potency was 3.66 µM (active).
With Cc1ccc(S(=O)(=O)c2nc(S(C)(=O)=O)sc2N2CCOCC2)cc1 the Potency was 8.2 µM (active).
In the case of Cc1ccc(-c2nc(C=Nc3ccc(O)cc3)c(O)o2)cc1, the Potency is reported as 16.4 µM (active).
With CCC1C/C(=C/c2cccs2)C(=O)/C(=C/c2cccs2)C1 (stereo unspecified) the Potency was 2.31 µM (active).
For O=C(CC(=O)c1ccccn1)c1ccccc1, the Potency was 3.66 µM (active).
With O=C1C(Cl)=C(N2CCN(c3ccccc3[N+](=O)[O-])CC2)C(=O)c2ccccc21 the Potency was 3.66 µM (active).
In the case of O=C(Nc1cccc(F)c1)c1ccco1, the Potency is reported as “inactive”.
In the case of COC(=O)c1sccc1NC(=O)c1ccc(Br)o1, the Potency is reported as 9.2 µM (active).
In the case of O=C(NCc1ccccc1)c1c(Cl)nc(Cl)c(Cl)c1Cl, the Potency is reported as 2.91 µM (active).
In the case of O=C(Nc1nc2ccccc2[nH]1)c1ccc(Cl)c([N+](=O)[O-])c1, the Potency is reported as 20.6 µM (active).
In the case of COCCN(C(=O)c1ccco1)c1nc(-c2ccccc2)cs1, the Potency is reported as 20.6 µM (active).
In the case of Nc1nc(/C=C/c2ccc(F)cc2)nc(-c2ccccc2O)n1, the Potency is reported as 2.59 µM (active).
For COc1ccc(C2CC(c3cccs3)=Nc3ccccc3S2)cc1OC (stereo unspecified), the Potency was 20.6 µM (active).
In the case of Clc1ccc(-c2ccnc(-n3cccc3)n2)s1, the Potency is reported as 2.59 µM (active).
With c1ccc2c(-c3nc4ncccc4o3)cccc2c1 the Potency was 6.51 µM (active).
With CSc1ccc(-c2cc(=O)c3ccccc3o2)cc1 the Potency was 2.06 µM (active).
With CC(C)Nc1ccc(-c2nc(-c3ccco3)no2)cc1[N+](=O)[O-] the Potency was 2.31 µM (active).
In the case of Cc1cc(CNC(=O)c2cccc([N+](=O)[O-])c2)c2ccccc2n1, the Potency is reported as “inactive”.
In the case of O=C(NNC(=O)c1nc(Cl)ccc1Cl)c1ccc(F)cc1, the Potency is reported as 11.6 µM (active).
With COc1ccccc1C(=O)NCc1nc2cccnc2n1Cc1ccc(F)cc1 the Potency was 2.91 µM (active).
With O=c1cc(/C=C/c2ccccc2)oc2ccccc12 the Potency was 2.31 µM (active).
With O=C(/C=C/c1ccc(-c2ccccc2[N+](=O)[O-])o1)c1ccc(Br)cc1 the Potency was 1.84 µM (active).
With C/C(=N\NC(=S)Nc1cccc(C)c1)c1ccco1 the Potency was 2.31 µM (active).
With Clc1nc(-c2ccccc2)cc(-c2ccccc2)n1 the Potency was 4.11 µM (active).
In the case of O=c1[nH]c(O)c(/C=C2\C=Nc3ccccc32)[nH]1, the Potency is reported as 14.6 µM (active).
For C/C(=N\NC(=O)c1cccc(S(=O)(=O)Nc2cccc(Cl)c2)c1)c1cccs1, the Potency was “inactive”.
In the case of Clc1ccsc1-c1csc(-c2cccnc2)n1, the Potency is reported as 2.06 µM (active).
With COC(=O)c1c(NC(=O)c2ccccc2)sc(C(N)=O)c1C the Potency was 1.46 µM (active).
In the case of Brc1ccc(-c2csc(N/N=C/c3ccco3)n2)cc1, the Potency is reported as 2.91 µM (active).
In the case of Cc1cc(NC(=S)NC(=O)c2ccco2)c2ccccc2n1, the Potency is reported as 2.59 µM (active).
With CSc1ccccc1NC(=O)c1cc(-c2cccs2)on1 the Potency was 2.91 µM (active).
With COc1ccc([C@H]2Cc3cccc(O)c3C(=O)O2)cc1O the Potency was “inactive”.
With O=C(N/N=C/c1ccsc1)c1ccc2ccccc2n1 the Potency was 16.4 µM (active).
For Cc1nc2nc(-c3ccccc3)nn2c(C)c1Cl, the Potency was 4.11 µM (active).
With COc1ccc2oc3ccccc3c(=O)c2c1 the Potency was 23.1 µM (active).
In the case of N#Cc1c(-c2ccco2)cc(-c2ccccc2)[nH]c1=O, the Potency is reported as 1.64 µM (active).
With Cc1cc(C)c2c(NC(=S)NC(=O)c3ccccc3)nn(C)c2n1 the Potency was 7.31 µM (active).
With O=[N+]([O-])c1ccccc1S(=O)c1ccccc1[N+](=O)[O-] the Potency was 16.4 µM (active).
For Cc1ccc(S(=O)(=O)c2cc3ccccc3oc2=O)cc1, the Potency was 8.2 µM (active).
In the case of CCOc1ncccc1-c1nc(-c2cccs2)no1, the Potency is reported as 18.4 µM (active).
Potency is read from the fitted curve at half-maximal effect.
